The values that follow come from PubChem BioAssay (EPA / NIEHS).

Molecules are shown by their SMILES. Values joined by “and” are separate entries in the source; they are usually repeats but may differ in a detail not shown here. Identical values can stand only once. Some structures have more than one record in an assay (separate samples or runs), and their calls can disagree. Active and inactive are the calls of the source. Rule for the calls: active = hit-call score of the fitted dose curve at least 0.9, where 1 is the maximum; inactive = score below 0.9.

Read-out in this test: Interferon-inducible T-cell alpha chemoattractant (ITAC), CXCL11 (gene 6373)
Description: BSK_BE3C_ITAC: BioMAP Diversity Plus: BE3C Assay for Interferon-inducible T-cell alpha chemoattractant (ITAC) Biomarker Activity (AID 2284279). Particulars: primary human bronchial epithelial cells. How it is done:
BSK_BE3C is a cell-based, multiplexed-readout assay that uses bronchial epithelial cell, a human lung primary cell, with measurements taken at 24 hours after chemical dosing in a 96-well plate.BSK_BE3C_ITAC is an assay component measured in the BSK_BE3C assay. It measures I-TAC antibody related to regulation of gene expression using ELISA technology.Data from the assay component BSK_BE3C_ITAC was analyzed at the endpoint, BSK_BE3C_ITAC, in the positive analysis fitting direction relative to DMSO as the negative control and baseline of activity. Using a type of binding reporter, gain or loss-of-signal activity can be used to understand protein changes. To generalize the intended target to other relatable targets, this assay endpoint is annotated to the 'cytokine' intended target family, where the subfamily is 'chemotactic factor'.
The levels of cell surface (or secreted, indicated by the prefix "s") biomarker endpoints were measured by ELISA. Overt cytotoxicity to cells in confluent adherent cultures (all systems other than the BT system) was assessed by measuring total protein levels using sulforhodamine B (SRB) staining in parallel cultures at the time of biomarker measurements, indicated as SRB endpoints. For proliferation assays for adherent cell types, individual cell types are cultured at sub-confluence and relative cell numbers quantified by SRB staining at time points optimized for each system (48 h: 3C and CASM3C systems; 72 h: BT and HDF3CGF systems; 96 h: SAg system). SRB was performed by staining cells with 0.1% SRB after fixation with 10% TCA and reading wells at 560 nm.Viability and proliferation of PBMC (T cells) was quantified by Alamar Blue reduction for the SAg and BT systems. For PBMC viability (referred to as PBMC Cytotoxicity within the assay endpoint names), cells were plated (75,000/well in a 96-well plate) and then chemical samples added for 1 h before addition of activators, SEB and TSST-1 (20 ng/mL final concentration each). Cells were incubated for 90 h. Then, Alamar Blue (20 uL/well) (Invitrogen, Cat DAL1100) was added for 6 h, and the plates were read with a fluorescence microplate reader at 546/580 nm (excitation/emission). For PBMC proliferation, cells were plated and activated as above but incubated for only 16 h prior to addition of Alamar Blue. Plates were read after 6 h.
On to `FC(F)(I)C(F)(F)C(F)(F)C(F)(F)I`, for which the AC50 (in general, the concentration giving half of the maximal activity seen) is 46.2 µM (active) and 51.9 µM (active) and 49.2 µM (active).

`FC(F)(F)C(F)(F)C(F)(F)C(F)(F)C(F)(F)C(F)(F)C(F)(F)C(F)(F)F`: the outcome was inactive.

For `CCCCCCCCC(F)(F)C(F)(F)C(F)(F)C(F)(F)C(F)(F)C(F)(F)F`, the result was inactive.

With `O=C(O)C(F)(F)C(F)(F)C(F)(F)C(F)(F)C(F)(F)C(F)(F)C(F)(F)C(F)(F)C(F)(F)C(F)(F)C(F)(F)C(F)(F)C(F)(F)F`, the outcome was inactive and the half-maximal activity concentration (AC50) is 25.9 nM (active).

For the compound `FC(F)(F)C(F)(F)C(F)(F)C(F)(F)C(F)(F)C(F)(F)C(F)(F)I`, the outcome was inactive.

For `C=CC(F)(F)C(F)(F)C(F)(F)C(F)(F)C(F)(F)C(F)(F)C(F)(F)C(F)(F)C=C`, the result was inactive.

Take `N=C(N)C(F)(F)C(F)(F)C(F)(F)C(F)(F)C(F)(F)C(F)(F)C(F)(F)F`: the result was inactive.

In the case of `O=S(=O)(OCCOC(F)(F)F)C(F)(F)F`, the result was inactive.

With `O=C(O)C(F)(F)C(F)(F)C(F)(F)C(F)(F)C(F)(F)C(F)(F)C(F)(F)C(F)(F)C(F)(F)C(F)F`, the concentration at half-maximal activity (AC50) is 9.92 µM (active) and 11.3 µM (active).

Turning to `O=P(O)(O)OCCC(F)(F)C(F)(F)C(F)(F)C(F)(F)C(F)(F)C(F)(F)F`, the result was inactive.

Take `O=C(CC(=O)C(F)(F)C(F)(F)F)C(F)(F)F`: the outcome was inactive.

As to `OCC(F)(F)C(F)(F)C(F)(F)C(F)(F)C(F)(F)C(F)(F)F`, the result was inactive.

Turning to `O=C(O)C=C(C(F)(F)F)C(F)(F)F`, the result was inactive.

Turning to `C=CC(=O)OCC(F)(F)C(F)(F)C(F)(F)C(F)(F)C(F)(F)C(F)(F)C(F)(F)F`, the outcome was inactive.

With `O=S(=O)(OCC(F)F)C(F)(F)F`, the result was inactive.

For `OCC(F)(F)C(F)(F)C(F)(F)C(F)F`, the result was inactive.

For the compound `OCCCC(F)(F)C(F)(F)C(F)(F)F`, the result was inactive.

As to `FC(F)(F)C(F)(F)C(F)(F)C(F)(F)C(F)(F)C(F)(F)C(F)(F)Br`, the outcome was inactive.

Turning to `COC(=O)CCC(F)(F)C(F)(F)C(F)(F)C(F)(F)F`, the outcome was inactive.

`FC(F)(F)C(F)(F)C(F)(F)C(F)(F)C(F)(F)C(F)(F)C(F)(F)C(F)(F)CCS`: the outcome was inactive.

Take `OCC(F)(F)C(F)(F)C(F)(F)C(F)(F)C(F)(F)C(F)F`: the outcome was inactive.

Turning to `O=C(O)C(F)(F)C(F)(F)C(F)(F)C(F)(F)C(F)(F)C(F)(F)C(F)(F)C(F)(F)C(F)(F)C(F)(F)C(F)(F)C(F)(F)F`, the result was inactive.

In the case of `CCO[Si](CCC(F)(F)C(F)(F)C(F)(F)C(F)(F)C(F)(F)C(F)(F)F)(OCC)OCC`, the result was inactive.

With `FC(F)(F)C(F)(F)C(F)(F)C(F)(F)C(F)(F)C(F)(F)CC1CO1` (stereo not given), the result was inactive.

Consider `C=CC(F)(F)C(F)(F)C(F)(F)C(F)(F)C(F)(F)C(F)(F)C(F)(F)C(F)(F)F`, for which the outcome was inactive.

On to `Cc1ccc(S(=O)(=O)OCC(F)(F)C(F)(F)C(F)(F)C(F)(F)C(F)(F)C(F)F)cc1`, for which the result was inactive.

With `OCC(F)(F)C(F)(F)C(F)(F)F`, the outcome was inactive.

For `C=C(C)C(=O)OCCC(F)(F)C(F)(F)C(F)(F)C(F)(F)C(F)(C(F)(F)F)C(F)(F)F`, the outcome was inactive.

As for `CC(C)(C)C(=O)CC(=O)C(F)(F)C(F)(F)C(F)(F)F`, the result was inactive.

Take `CCCCCCOC(=O)c1ccccc1O`: the result was inactive.

Turning to `OCCCC(F)(F)C(F)(F)C(F)(F)C(F)(F)C(F)(F)C(F)(F)C(F)(F)F`, the half-maximal activity concentration (AC50) is 45.9 µM (active) and 46.9 µM (active).

With `O=C(O)C(F)(F)C(F)(F)C(F)(F)C(F)(F)C(F)(F)C(F)(F)C(F)(F)C(F)(F)Cl`, the concentration at half-maximal activity (AC50) was 40.8 µM (active) and 23.3 µM (active).

As to `O=C(Cl)C(F)(F)C(F)(F)C(F)(F)C(F)(F)C(F)(F)C(F)(F)C(F)(F)C(F)(F)F`, the AC50 was 48.3 µM (active) and 46.7 µM (active) and 48.2 µM (active).

Take `O=C(O)C(F)(OC(F)(F)C(F)(OC(F)(F)C(F)(OC(F)(F)C(F)(F)C(F)(F)F)C(F)(F)F)C(F)(F)F)C(F)(F)F` (stereo not given): the result was inactive.

Consider `FC(F)(F)C(F)(F)C(F)(F)C(F)(F)C(F)(F)CCI`, for which the result was inactive.

Take `FC(F)(F)C(F)(F)C(F)(F)C(F)(F)CCI`: the outcome was inactive.

With `C=C(C)C(=O)OCC(F)(F)C(F)(F)C(F)(F)C(F)(F)C(F)(F)C(F)(F)C(F)(F)F`, the result was inactive.

Regarding `O=C(O)C(F)(F)C(F)(F)C(F)(F)C(F)(F)F`, the outcome was inactive.

For the compound `O=S(=O)(O)C(F)(F)C(F)(F)C(F)(F)C(F)(F)C(F)(F)C(F)(F)C(F)(F)F`, the outcome was inactive.
